Test results: the supplement of paper PMC7156485
A number with no mark means an inactive call.
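Note: TDF is a line of transformed human dermal fibroblasts of mesenchymal origin.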

Each compound was assayed on HCC1569 (assay: H1.0 immunofluorescence intensity relative to DMSO (% of DMSO); higher = stronger H1.0 induction, active = 140 or more). Conditions: concentration: 10 µM; 24 h.
Outline: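 After 24 h at 37 °C with compounds at 10 µM, in triplicate, HCC1569 and TDF cells were fixed with 3.7% formaldehyde. Immunostaining used a rabbit anti-H1.0 antibody and an AlexaFluor 647 secondary, with DAPI, and six fields per well were imaged at ×10. H1.0 nuclear intensity or cell number is presented as percent of the plate control, from the median of replicates, with HCC1569 values smoothed for positional effects.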
`O=c1cc(-c2ccc(O)cc2)oc2cc(OC3OC(CO)C(O)C(O)C3O)cc(O)c12` (configuration not stated) [Apigenin-7-glucoside] showed an H1.0 immunofluorescence intensity of 91. In the case of `O=c1ccc2ccc(O)c(O)c2o1` [7,8-dihydroxy-2H-chromen-2-one], the H1.0 immunofluorescence intensity is reported as 91. `COc1cc2c(CCNC(C)=O)c[nH]c2cc1O` [6-Hydroxymelatonin] gave an H1.0 immunofluorescence intensity of 94. `O=c1[nH]ccc2c(S(=O)(=O)N3CCCNCC3)cccc12` gave an H1.0 immunofluorescence intensity of 104. `Nc1nc(=O)c2ncn(COC(CO)CO)c2[nH]1` [Ganciclovir] was tested, and the H1.0 immunofluorescence intensity was 99.6. `NC(CS(=O)O)C(=O)O` [L-Cysteinesulfinic Acid] gave an H1.0 immunofluorescence intensity of 92.3. `CC(C)(O)c1ccccc1CCC(SCC1(CC(=O)O)CC1)c1cccc(C=Cc2ccc3ccc(Cl)cc3n2)c1` (configuration not stated) [Montelukast] was tested, and the H1.0 immunofluorescence intensity was 94.9. `CCCCC(C)(O)CC=CC1C(O)CC(=O)C1CCCCCCC(=O)OC` (configuration not stated) [Misoprostol] showed an H1.0 immunofluorescence intensity of 108. In the case of `Nc1ccc(N2C(=O)c3ccccc3C2=O)c(Cl)c1` [N-(4-Amino-2-chlorophenyl)phthalimide], the H1.0 immunofluorescence intensity is reported as 100. `CC(=O)Nc1nc(C)c(S(=O)(=O)Nc2ccc(C(O)(C(F)(F)F)C(F)(F)F)cc2)s1` showed an H1.0 immunofluorescence intensity of 111. `COC1C=COC2(C)Oc3c(C)c(O)c4c(O)c(cc(O)c4c3C2=O)NC(=O)C(C)=CC=CC(C)C(O)C(C)C(O)C(C)C(OC(C)=O)C1C` (configuration not stated) showed an H1.0 immunofluorescence intensity of 103. For `O=C(O)c1cn(C2CC2)c2cc(N3C[C@@H]4C[C@H]3CN4)c(F)cc2c1=O`, the H1.0 immunofluorescence intensity was 102.
